Screens (PubChem BioAssay)
PI4K2A inh – PI4K2A (human) kinase inhibition; actives 0.13% (n = 420,000); activity change, negative = inhibition, % at 76.9 µM; purified PI4K2A, ADP-Glo luminescence, 1 h; hits give low values; AID 1346378; in the data active means activity change below about -50%; inconclusive means mostly about -30% to -49%
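PI4K2A activity was measured by ADP-Glo luminescence: enzyme (4 ug/mL stock) and phosphatidylinositol (1.2 mM stock) in Tris pH 7.5/MgCl2/EGTA/Triton X-100 buffer were reacted with ATP (300 microM stock) for one hour at ambient temperature.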
Eya2 phos inh – blocks the phosphatase activity of human Eya2 | O00167 | recombinant Eya2, OMFP fluorescence dephosphorylation (OMFP is methylfluorescein phosphate) | Potency, µM (series often up to 76.9 µM), actives largely listed as inhibitors | actives 0.006% (n = 330,000)
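Eya2 protein (added as 0.2 uM solution) was preincubated with compound for 10 min at ambient temperature in 50 mM HEPES pH 7.5, 50 mM NaCl, 5 uM MgCl2, 0.05% BSA, 1 mM DTT. OMFP (added at 50 uM) then reacted 10 min; fluorescence read at 485/525 nm.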
USP2a inh – USP2a (human) protease inhibition; USP2 core, Ub-CHOP2 coupled fluorogenic reporter, 485/531; Potency, µM (doses to about 38.3 µM), actives largely listed as inhibitors; actives 0.01% (n = 330,000); AID 463254
Target sequence (O75604 whole entry, looked up): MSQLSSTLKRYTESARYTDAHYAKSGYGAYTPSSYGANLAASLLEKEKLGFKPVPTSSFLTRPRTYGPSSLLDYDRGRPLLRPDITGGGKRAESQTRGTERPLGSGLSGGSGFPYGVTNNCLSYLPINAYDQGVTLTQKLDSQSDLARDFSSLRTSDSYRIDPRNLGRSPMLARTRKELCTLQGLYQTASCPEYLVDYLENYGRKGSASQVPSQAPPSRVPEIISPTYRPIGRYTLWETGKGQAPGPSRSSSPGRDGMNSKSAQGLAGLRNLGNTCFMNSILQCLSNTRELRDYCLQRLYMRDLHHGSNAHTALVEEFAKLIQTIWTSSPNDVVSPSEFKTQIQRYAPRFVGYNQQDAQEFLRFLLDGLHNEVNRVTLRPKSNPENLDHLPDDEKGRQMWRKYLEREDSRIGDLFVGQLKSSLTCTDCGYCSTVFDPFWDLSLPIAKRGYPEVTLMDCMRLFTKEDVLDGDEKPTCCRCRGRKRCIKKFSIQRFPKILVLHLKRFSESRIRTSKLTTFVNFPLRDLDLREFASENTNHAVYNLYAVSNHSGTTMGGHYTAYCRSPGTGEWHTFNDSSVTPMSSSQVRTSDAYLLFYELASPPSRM
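USP2 core (10nM final) preincubated 30min RT with compound in 20mM Tris-HCl pH 8.0, 2mM CaCl2, 2mM beta-mercaptoethanol, 0.05% CHAPS; 25nM Ub-CHOP2 plus 25nM reporter substrate added, fluorescence (Ex485/Em531) read after 60min.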
CtBP-E1A inh – inhibitors of CtBP/E1A interaction; AlphaScreen GST-E1A/His-CtBP binding, 1536-well; hits give low values; activity change, % (test concentration not listed); actives 0.49% (n = 340,000); AID 651724; in the data active means activity change below about -65%; inconclusive means mostly about -30% to -63%
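In 5 uL wells, 23 nL compound meets equimolar GST-E1A and His-CtBP (5X stock 125 nM each) for 2 h, 37 °C. Beads (5X, 50 ug/mL) then 1 h, 37 °C, dark.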
RGS4 inhibitor – inhibitors of human regulator of G protein signaling 4; P49798; actives 0.039% (n = 390,000); Potency, µM (highest dose often 114 µM), hits mostly inhibitors; AID 504845; Transcreener GDP fluorescence polarization, RGS4-accelerated GTP hydrolysis; further: nearly all actives have a fitted effect of over 75% in size
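MLSMR compounds (23 nl, pin-transferred) preincubated 10 min at room temperature with a 500nM (2x) first reagent, then RGS4 at 900nM (2x) plus Transcreener GDP mix added; fluorescence polarization (620/688 nm) read before and after 90 min at 30 °C.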
Six1-Eya2 blk – inhibitors of human Six1/Eya2 interaction. Q15475+O00167. AlphaScreen GST-Six1/His-Eya2 binding, biochemical; hits give low values. activity change, % (test concentration not listed). actives 0.56% (n = 360,000). AID 651725; in the data active means activity change below about -65%; inconclusive means mostly about -30% to -63%
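AlphaScreen with GST-Six1 and His-Eya2 (5X mix: 250 nM and 500 nM), glutathione donor and nickel acceptor beads; buffer 50 mM Tris pH 8.0, 300 mM NaCl, 1 mM TCEP; 1 h at 37 C in the dark.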
Numbers stand for hits; . = inactive; ? = inconclusive; / = not tested or not shown; ! = not confirmed by another sample; [ ] = dose if it differs, or a comment. This is a sample that favours compounds with a hit; in the whole collection about 0.72% have one here. Unless noted, the call rests on the fitted dose curve; in most records, active means well fitted curve in the direction sought with a large enough effect; inconclusive means small, poorly fitted or top-dose-only effect, or another doubt; inactive means no such curve, though single readings can be large; an effect the other way counts as inactive or inconclusive.

SMILES	PI4K2A inh	Eya2 phos inh	USP2a inh	CtBP-E1A inh	RGS4 inhibitor	Six1-Eya2 blk
CCOc1ccc(NC(=O)c2cc(F)c(F)cc2Cl)cc1OCC	.	.	.	-97	.	.
O=Cc1ccc(OC(=O)/C=C/c2ccccc2)cc1	.	.	.	-94	.	?
CC(=NNC(=O)c1ccncc1)c1ccc(O)cc1O	.	/	/	-76	.	?
C=CCn1c(COc2ccccc2)nnc1SCC(=O)N/N=C/c1cc(Cl)ccc1O	.	/	/	?	.	?
Cc1ccc(S(=O)(=O)c2cnc(SCC(=O)Nc3ccc4c(c3)OCCO4)[nH]c2=O)cc1	.	/	/	/	.	/
O=C1NC[C@@H](CCCCN2CCN(CC3CCCCC3)C(=O)C2=O)N(CC2CCCCC2)C1=O	.	/	/	.	/	.
CCN(CC)c1ccc(NC(=O)c2cc(Cl)ccc2OC)cc1	.	.	.	?	.	-65.7
CCC(C)NC(=O)c1c(F)c(F)c(F)c(F)c1F (stereo unspecified)	-63	.	.	.	.	.
CCSc1nn(CC(=O)Nc2cccc(CC)c2)c(N)c1S(=O)(=O)c1ccccc1	.	/	/	/	.	/
COc1ccccc1/C=N\NC(=O)c1c(C)nc2ccc(Cl)cn12	.	.	.	.	.	.
C=CCn1c(CNc2ccccc2)nnc1SCC(=O)N/N=C/c1ccc(O)cc1O	?	.	.	-81	.[11.4 µM]	-88
O=C(O)c1cccc2cc(-c3ccccc3)oc(=O)c12	.	.	.	.	.	.
O=C(Oc1cccc2cccnc12)c1cccc(N2C(=O)C3C4CCC(C4)C3C2=O)c1 (stereo unspecified)	.	.	.	.	.	-86.8
O=C(Cn1cnc([N+](=O)[O-])n1)N/N=C/c1cccc2ccccc12	.	.	.	.	.	.
CC(=C/c1ccccc1)/C=N/NC(=O)c1cccs1	.	.	.	.	.	.
COc1cccc(-n2c(SCC(=O)NCCC3=CCCCC3)nc3n[nH]c(C)c3c2=N)c1	.	.	.	-70	.[11.4 µM]	-79
CCN(CC)c1ccc(NC(=O)c2ccco2)cc1	.	.	.	.	.	.
O=C(COC(=O)c1ccc(S(=O)(=O)NCc2ccco2)cc1)Nc1ccc(Cl)cn1	-52	.	.	.	.	.
COc1cc(/C=C(\C#N)C(=O)Nc2cccc(C(=O)O)c2)ccc1OCc1ccc(F)cc1	.	.	.	-70.5	.	.
Cc1ccc(NC(=O)NC2CCCCC2)cc1Cl	-71	.	.	.	.	.
CC1OC(CC(=O)O)CC2=C1C(=O)c1c(O)cccc1C2=O (stereo unspecified)	-59.3	/	/	.	.	-88.7
C=CCN=c1scc(-c2ccco2)n1/N=C/c1ccc(O)c(O)c1O	.	.	.	-78	?	-67
S=C(Nc1ccccc1)c1ccccn1	.	.	.	-75	?	-84
COc1ccc(C2=Nn3c(nnc3-c3cccnc3)SC2)cc1OC	.	.	.	-76.7	.	-69.0
Cc1ccc(SCC(=O)Nc2cccc(C)c2)cc1	.	.	.	.	.	.
SMILES	PI4K2A inh	Eya2 phos inh	USP2a inh	CtBP-E1A inh	RGS4 inhibitor	Six1-Eya2 blk
CCN(CC)CCNc1cccc2sc3ccccc3c(=O)c12	.	/	/	.	/	.
CC(C)CN1C(=O)[C@]2(CC(=O)N(C)C2c2ccccc2)c2cc(-n3cc(CN(C)C)nn3)ccc21 (stereo partly specified)	.	/	/	/	/	/
COc1ccccc1N1CCN(C2CC(=O)N(c3cccc(Cl)c3)C2=O)CC1 (stereo unspecified)	.	.	.	.	.	.
O=[N+]([O-])c1cc(CN2CCOCC2)c2cccnc2c1O	.	.	.	.	?	-87.6
C=CCn1c(COc2ccccc2)nnc1SCC(=O)N/N=C/c1ccc(C)cc1	.	.	.	.	.	.
CN=c1scc(-c2cccs2)n1/N=C/c1ccc(O)c(O)c1O	?	.	.	-88	?	-77
